The text below walks through data of PubChem BioAssay.

Unmarked numbers belong to inactive results. Active and inactive are the calls of the source.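 Rule for the calls: active = compounds lowering colon cancer cell viability after pretreatment blocking the GSK3B kinase; inactive = the rest.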

This assay can be described thus: growth inhibition of GSK3B-pretreated HCT116 cells – cell-based, CellTiter-Glo, 0.2 to 20 µM (AID 1117336). The note with it: HCT116 viability after GSK3B inhibitor, at 20 µM, hits give high values.
In the case of `CCCCCCCC/C=C/C(=O)O`, the viability decrease is -52.2%.
As to `O=C(OCC(COC(=O)c1cccnc1)(COC(=O)c1cccnc1)COC(=O)c1cccnc1)c1cccnc1`, the viability decrease was -13.3%.
Consider `CCCCC(O)/C=C(C)/C=C/C=C/C(=O)N1CCCC1=O` (centres undefined), for which the viability decrease is 1.6%.
On to `CCCCCCCC/C=C\CCCCCCCCN`, for which the viability decrease is 18.7%.
For the compound `C[N+](C)(CCOc1ccccc1)Cc1cccs1`, the viability decrease is 22.9%.
In the case of `CCCOc1ccc2c(c1)CC[C@@H]1[C@@H]2CC[C@]2(C)C(OC)CC[C@@H]12` (some centres undefined), the viability decrease is 69.6% (active).
To `NS(=O)(=O)c1ccc(Cl)c(S(N)(=O)=O)c1` belongs -4.9%.
To `COc1ccc2c(c1)c(CC(=O)OC/C=C(\C)CC/C=C(\C)CCC=C(C)C)c(C)n2C(=O)c1ccc(Cl)cc1` belongs -16.7%.
To `O=S(=O)(O)CC(S)CS` (centres undefined) belongs -25.4%; to `Cc1ccc2ccc(Cl)cc2n1`, -1.7%.
As to `NC(=O)NS(=O)(=O)c1ccc(Cl)cc1`, the viability decrease is -3.8%.
Turning to `COc1cccc(CCc2ccccc2OCC(CN(C)C)OC(=O)CCC(=O)O)c1` (centres undefined), the viability decrease is 53.9% (active).
Take `Cc1cc(O)c(Cl)c(C)c1Cl`: the viability decrease is -24.1%.
The same measure for `COc1cccc2c1C(=O)c1c(O)c3c(c(O)c1C2=O)C[C@@](O)(C(=O)CO)C[C@@H]3O[C@H]1C[C@H](N)[C@H](O[C@@H]2CCCCO2)[C@H](C)O1`: 78.8% (active); for `CCCCCCCCCC(=O)O`: -11.4%; for `O=C(CCN1CCC(c2ccccc2)C1)c1ccc2c(c1)OCCO2` (centres undefined): 11.6%.
Take `CNC(=O)c1cnn(-c2nc(N)c3ncn([C@@H]4O[C@H](CO)[C@@H](O)[C@H]4O)c3n2)c1`: the viability decrease is 3.8%.
With `O=C(O)Cc1cn(-c2ccccc2)nc1-c1ccc(Cl)cc1`, the viability decrease is 20.4%.
`CC1(S(=O)(=O)O)CC(=O)c2ccccc2C1=O` (centres undefined): the viability decrease was 98.8% (active).
For the compound `OCCCc1ccccc1`, the viability decrease was 9.55%.
Regarding `NC(N)=NN=C(/C=C/c1ccc([N+](=O)[O-])o1)/C=C/c1ccc([N+](=O)[O-])o1`, the viability decrease is 99.3% (active).
The same measure for `O=C1c2ccccc2CCc2ccccc21`: 7%; for `Oc1ccccc1`: -6.9%; for `CCOC(=O)c1ccc(NC(=O)CN2CCCCC2)cc1`: 18.5%.
As for `COc1ccccc1OC(=O)Oc1ccccc1OC`, the viability decrease was 6.05%.
In the case of `CC1(C)CO[C@@H](CC(=O)O)CN1`, the viability decrease is -0.8%.
To `CCCCN=C(N)N=C(N)N` belongs -10.8%; to `O=C(O)CCC(=O)C(=O)O`, 0.1%.
The same measure for `Cc1ccc(CCn2c3c(c4cc(Cl)ccc42)CN(C)CC3)cn1`: 40.3%.
Regarding `C[C@@H](N)C(=O)O`, the viability decrease was 9%.
As for `CCc1nnc(NS(=O)(=O)c2ccc(N)cc2)s1`, the viability decrease was 5.1%.
To `NS(=O)(=O)c1cc(-c2nn[nH]n2)c(NCc2cccs2)cc1Cl` belongs -3%; to `O=C(O)CNC(=O)CNC(=O)CNC(=O)CSC(=O)c1ccccc1`, -1.9%.
To `CCCCCCCCCCCCCCCCCCN(C)C` belongs 1.2%; to `Oc1cccc(-c2c3nc(c(-c4cccc(O)c4)c4ccc([nH]4)c(-c4cccc(O)c4)c4nc(c(-c5cccc(O)c5)c5ccc2[nH]5)CC4)C=C3)c1`, 95.2% (active); to `C=CCNc1nc(NCC=C)nc(N2CCN(C(c3ccc(F)cc3)c3ccc(F)cc3)CC2)n1`, 50.3% (active).
To `O=C(CCN1CCN(CCO)CC1)N1c2ccccc2Sc2ccc(C(F)(F)F)cc21` belongs 50.2% (active); to `COc1ccc(OC(=O)N(CC(=O)O)Cc2ccc(OCCc3nc(-c4ccccc4)oc3C)cc2)cc1`, 100% (active).
As for `Oc1ccc(CCNCCCCCCNCCc2ccccc2)cc1O`, the viability decrease is 83.3% (active).
